The values below come from PubChem BioAssay (NCATS).

Each structure is given as a SMILES string. Results filed as inconclusive are left out. A call without a number means that no potency is given here. Active and inactive are the calls of the source. Calls follow the shape of the dose curve; as a rule, active = well fitted inhibition curve with a large enough effect; inconclusive = small, poorly fitted or top-dose-only effect; inactive = flat fitted curve, though single readings scatter.
Potency is read from the fitted curve at half-maximal effect.

The test system of the assay is CP329. Put plainly: qHTS profiling for inhibitors of Plasmodium falciparum proliferation (AID 504749). Also: nearly all actives have a fitted effect of over 60% in size. The note with it: P. falciparum in erythrocytes, SYBR Green DNA, 72 h; series mostly up to 28.7 µM. In short, it runs like this:
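P. falciparum-infected erythrocytes (0.3% parasitemia, 2.5% hematocrit) incubated with compound 72 h at 37 C, 5% CO2. Parasite DNA detected by SYBR Green after lysis, overnight at room temperature; normalised to 0.29 uM artemisinin and DMSO.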
Turning to `S=C=Nc1ccc(N=C=S)cc1`, the Potency result is “inactive”. For `N=C(N)n1cccn1` the value was “inactive”.

For `Cc1cccc(C)c1NC(=O)NC1=CCCN1C`, the Potency result was “inactive”. `Cc1cc(-c2ccc(N=Nc3ccc4c(S(=O)(=O)O)cc(S(=O)(=O)O)c(N)c4c3O)c(C)c2)ccc1N=Nc1ccc2c(S(=O)(=O)O)cc(S(=O)(=O)O)c(N)c2c1O`: the Potency entry was “inactive”. For the compound `O=P(O)(O)O`, the Potency entry was “inactive”. With `CN(CCO)CC(O)Cn1cnc2c1c(=O)n(C)c(=O)n2C` (centres undefined) (tested in a mixture with another compound), the Potency entry was “inactive”. For the compound `O=C(O)Cc1cc(I)c(Oc2ccc(O)c(I)c2)c(I)c1`, the Potency result is “inactive”. With `COC1=C(OC)C(=O)C(C/C=C(\C)CC/C=C(\C)CC/C=C(\C)CC/C=C(\C)CC/C=C(\C)CC/C=C(\C)CC/C=C(\C)CC/C=C(\C)CC/C=C(\C)CCC=C(C)C)=C(C)C1=O`, the Potency entry is “inactive”. Take `CN=C1C=CC(=C(c2ccc(N(C)C)cc2)c2ccc(N(C)C)cc2)C=C1`: the Potency is 757 nM (active). For the compound `CCOc1ccc(S(=O)(=O)O)c2cccnc12`, the Potency result is “inactive”. Turning to `FC(F)(F)COCC(F)(F)F`, the Potency result was “inactive”. For `O=C(O)[C@H]1C(=CCO)O[C@H]2CC(=O)N12`, the Potency result was “inactive”.

Turning to `CC1CC(O)CC(C)(C)C1` (centres undefined), the Potency entry was “inactive”. `Cc1ncc(C[n+]2csc(CCOP(=O)(O)O)c2C)c(N)n1`: the Potency entry was “inactive”. Take `CCCCO`: the Potency entry is “inactive”. Then `CCOC(=S)SSC(=S)OCC`, with “inactive”; and `N[C@H](CC(=O)O)C(=O)O`, with “inactive”. For `CCC(C(=O)NC(N)=O)c1ccccc1` (centres undefined), the Potency entry is “inactive”. As for `CCN(CC)CCOC(=O)c1cccnc1`, the Potency result is “inactive”. Then `NC(=S)NS(=O)(=O)c1ccc(N)cc1`, with “inactive”. Regarding `COc1cc2c(cc1OC)[C@@H](Cc1cc(OC)c(OC)c(OC)c1)[N+](C)(CCCOC(=O)CC/C=C/CCC(=O)OCCC[N+]1(C)CCc3cc(OC)c(OC)cc3[C@H]1Cc1cc(OC)c(OC)c(OC)c1)CC2` (some centres undefined), the Potency result is “inactive”.

In the case of `Cc1ncc(COP(=O)(O)O)c(CN)c1O`, the Potency entry is “inactive”.

With `C[C@H](N)C(=O)N[C@@H](C)P(=O)(O)O`, the Potency result is “inactive”. Turning to `CO[C@H]1C[C@@H]2CC[C@@H](C)[C@@](O)(O2)C(=O)C(=O)N2CCCC[C@H]2C(=O)O[C@H]([C@H](C)C[C@@H]2CC[C@@H](OC(=O)C(C)(CO)CO)[C@H](OC)C2)CC(=O)[C@H](C)/C=C(\C)[C@@H](O)[C@@H](OC)C(=O)[C@H](C)C[C@H](C)/C=C/C=C/C=C/1C`, the Potency result was “inactive”.

As for `CC1=C(/C=C/C(C)=C/C=C/C(C)=C/C(=O)Oc2c(C)c(C)c3c(c2C)CC[C@@](C)(CCC[C@H](C)CCC[C@H](C)CCCC(C)C)O3)C(C)(C)CCC1`, the Potency entry was “inactive”. On to `CCCCCCCCCCCCCC(=O)OCC(COP(=O)([O-])OCC[N+](C)(C)C)OC(=O)CCCCCCCCCCCCC` (centres undefined), for which the Potency result was “inactive”. Turning to `CC(C)c1ncc([N+](=O)[O-])n1C`, the Potency result is “inactive”. In the case of `NC(=O)[C@@H]1CCCN1C(=O)[C@H](Cc1cnc[nH]1)NC(=O)[C@@H]1CCC(=O)N1`, the Potency result is “inactive”. For the compound `Cc1ccccn1`, the Potency result was “inactive”. Then `Nc1nccs1`, with “inactive”; and `O=C(NCCNCC(O)COc1ccc(O)cc1)N1CCOCC1` (centres undefined), with “inactive”; and `CC(C)CCC[C@@H](C)[C@H]1CC[C@H]2[C@@H]3CC=C4C[C@@H](O)CC[C@]4(C)[C@H]3CC[C@]12C`, with “inactive”. With `CS(=O)(=O)OCC(O)C(O)COS(C)(=O)=O` (centres undefined), the Potency result is “inactive”. Take `NCC[C@H](O)C(=O)N[C@@H]1C[C@H](N)[C@@H](O[C@H]2O[C@H](CN)CC[C@H]2N)[C@H](O)[C@H]1O[C@H]1O[C@H](CO)[C@@H](O)[C@H](N)[C@H]1O`: the Potency result is “inactive”.

With `OCC(O)CO`, the Potency entry is “inactive”. Then `CCOc1ccc(NC(=S)Nc2ccc(OCC)cc2)cc1`, with “inactive”. Turning to `CCOC(=O)c1cc(-c2ccccc2)nc2ccc(C)cc12`, the Potency entry was “inactive”. Consider `OCl`, for which the Potency result is “inactive”. Take `CCc1ncnc2cc(OC)c(OC)cc12`: the Potency result was “inactive”.
